From PubChem BioAssay (Tox21)
Inconclusive results are not listed. Activity calls are given as the source filed them. Unless noted, calls follow the shape of the dose curve; as a rule, active = well fitted curve in the direction sought with a large enough effect in the repeat runs; inconclusive = weak or mixed curves; inactive = no such curve, though single readings can be large; an effect the other way counts as inactive or inconclusive.

Experiments:
[1] = A CellTox Green Cytotoxicity Assay to monitor cytotoxicity in HepG2 cells - 0 hour (AID 1224882); also: nearly all actives have a fitted effect of over 35% in size
Procedure, shortened: (§1)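 HepG2 cells, 600/well, preincubated 5 h with CellTox Green dye, then exposed to Tox21 compounds in DMSO at 37 C for up to 40 h. Dead-cell DNA fluorescence read at the indicated time point.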

[2] = A CellTox Green Cytotoxicity Assay to monitor cytotoxicity in HepG2 cells - 32 hour (AID 1224883); also: nearly all actives have a fitted effect of over 50% in size
Procedure, shortened: as §1

[3] = A CellTox Green Cytotoxicity Assay to monitor cytotoxicity in HEK293 cells - 8 hour (AID 1224884); also: nearly all actives have a fitted effect of over 35% in size
Procedure, shortened: (§2)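 HEK293 cells, 600/well, were preincubated 5 hours and then exposed to compounds at 37 C for up to 40 hours. A cell-impermeant cyanine dye staining dead-cell DNA was read by fluorescence at 0, 8, 16, 24, 32 and 40 h time points.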

[4] = qHTS RealTime-Glo MT Cell Viability Assay in HepG2 cells - 16 hour (AID 1224885); also: nearly all actives have a fitted effect of over 50% in size
Procedure, shortened: (§3)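 HepG2 suspension premixed with RealTime-Glo reagents is plated at 600 cells per well and left 5 h at 37 C/5% CO2. Compounds in DMSO then go in, and bioluminescence reflecting viable cell number is recorded over 40 h.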

[5] = qHTS RealTime-Glo MT Cell Viability Assay in HEK293 cells - 24 hour (AID 1224886); also: top concentration of the series differs between compounds; nearly all actives have a fitted effect of over 50% in size
Procedure, shortened: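 Reads taken at 0, 8, 16, 24, 32 and 40 h from the same wells. HEK293 cells (600/well) carried RealTime-Glo reagents from seeding, with compound added after a 5 h settle at 37 C.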

[6] = qHTS RealTime-Glo MT Cell Viability Assay in HEK293 cells - 8 hour (AID 1224887); also: top concentration of the series differs between compounds; nearly all actives have a fitted effect of over 50% in size
Procedure, shortened: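 600 cells/well were plated with the nonlytic NanoLuc/prosubstrate reagent, pre-incubated 5 h, then given 23 nL of compound in DMSO. Incubation at 37 C for 40 h, with luminescence from viable-cell-reduced substrate read repeatedly from 0 h.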

[7] = A CellTox Green Cytotoxicity Assay to monitor cytotoxicity in HEK293 cells - 16 hour (AID 1224888); also: nearly all actives have a fitted effect of over 35% in size
Procedure, shortened: as §2

[8] = qHTS RealTime-Glo MT Cell Viability Assay in HepG2 cells - 0 hour (AID 1224889); also: nearly all actives have a fitted effect of over 50% in size
Procedure, shortened: as §3

[9] = A CellTox Green Cytotoxicity Assay to monitor cytotoxicity in HepG2 cells - 8 hour (AID 1224890); also: nearly all actives have a fitted effect of over 45% in size
Procedure, shortened: as §1

[10] = qHTS assay to identify small molecule antagonists of the estrogen receptor alpha (ER-alpha) signaling pathway using the BG1 cell line in the presence of 0.1 nM 17-beta-estradiol - cell viability counter screen (AID 1259241); also: nearly all actives have a fitted effect of over 40% in size
Procedure, shortened: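 Live-cell protease activity (CellTiter-Fluor fluorescence, 30 min) was read in the same wells after VM7Luc4E2 cells had been exposed to compounds with 0.1 nM 17beta-estradiol for 22 hr at 37C.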

[11] = qHTS assay to identify small molecule antagonists of the androgen receptor (AR) signaling pathway using the MDA cell line in the presence of 0.5 nM R1881 - cell viability counter screen (AID 1259242); also: nearly all actives have a fitted effect of over 45% in size
Procedure, shortened: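 MDA-kb2 cells (MMTV-luciferase, AR/GR responsive) were treated with compounds plus 0.5 nM R1881 (final) for 16 hr at 37C, 0% CO2. Viability was then read in the same wells as live-cell protease fluorescence (CellTiter-Fluor, 30 min).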

[12] = qHTS assay to identify small molecule phospholipidosis (PLD) inducers (AID 1259344; active = well fitted curve in the direction sought with a large enough effect; an effect the other way counts as inactive or inconclusive)
Procedure, shortened: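 HepG2 cells grown on collagen I take up LipidTOX Red while exposed to compound for 24 h; after fixation they are imaged at 20x and pit metrics are extracted.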

[13] = qHTS assay to identify small molecule HDAC inhibitors (AID 1259364); also: top concentration of the series differs between compounds; nearly all actives have a fitted effect of over 45% in size
Procedure, shortened: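 Wild-type HCT-116 cells, plated overnight at 37 C, exposed to compounds 2 hr at 37 C; luminogenic HDAC-Glo substrate then added 30 min at room temperature. Luminescence reports relative endogenous class I/II HDAC activity.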

[14] = qHTS assay to identify small molecule HDAC inhibitors - cell viability counter screen (AID 1259365)
Procedure, shortened: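 HCT-116 (wild type), 1,500 cells/well, overnight 37C/5% CO2; compound in DMSO 2hr; CellTiter-Glo 30min RT; luminescence read.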

[15] = qHTS assay to identify small molecule agonists of the sonic hedgehog signaling (Shh) pathway - cell viability counter screen (AID 1259366); also: nearly all actives have a fitted effect of over 50% in size
Procedure, shortened: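 CellTiter-Fluor fluorescence read-out, 1 hr at 37C, added after 23hr compound exposure. Cells: 3T3 Gli1-Luc, an NIH/3T3 clone with stably integrated Gli1-Luc reporter, plated 4hr before compound.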

[16] = qHTS assay to identify small molecule antagonists of the sonic hedgehog signaling (Shh) pathway - cell viability counter screen (AID 1259367); also: nearly all actives have a fitted effect of over 55% in size
Procedure, shortened: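 After a 4 hr settling period, 3T3 Gli1-Luc cells were treated with DMSO-dissolved chemicals and conditioned medium, kept 24 hr at 37C in 5% CO2, and assayed for viability by CellTiter-Fluor fluorescence following 1 hr reagent incubation.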

[17] = qHTS assay to identify small molecule agonists of the sonic hedgehog signaling (Shh) pathway (AID 1259368; calls by dose curve;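 also: NIH/3T3-derived 3T3Gli1-Luc cells carrying a stable Gli1-driven firefly luciferase reporter; series mostly up to about 92 µM; nearly all actives have a fitted effect of over 15% in size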)
Procedure, shortened: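 NIH/3T3-derived 3T3Gli1-Luc cells with stably integrated Gli1-driven firefly luciferase, 2,000 cells/well, compounds added after 4 hr. Incubated 24 hr at 37C, 5% CO2; luminescence read after 30 min with luciferase reagent at room temperature.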

[18] = qHTS assay to identify small molecule antagonists of the sonic hedgehog signaling (Shh) pathway (AID 1259369; calls by dose curve; also: nearly all actives have a fitted effect of over 45% in size)
Procedure, shortened: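 NIH/3T3-derived Gli1-Luc reporter cells plated 4 h, dosed with compound, then stimulated with conditioned medium for 24 h at 37 C. Firefly luciferase luminescence read after 30 min with detection reagent at room temperature.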

[19] = target: Estrogen receptor (Homo sapiens) (UniProt P03372); test: qHTS assay to identify small molecule antagonists of the estrogen receptor alpha (ER-alpha) signaling pathway using the BG1 cell line in the presence of 0.1 nM 17-beta-estradiol (AID 1259244); also: nearly all actives have a fitted effect of over 50% in size
Procedure, shortened: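 VM7Luc4E2 cells (endogenous full-length ER-alpha, 4×ERE-luciferase), kept 5 days in phenol red-free, charcoal-stripped FBS medium; 4,000 cells/well. Compounds added with 0.1 nM (final) 17beta-estradiol, 22 hr at 37C; luminescence read with ONE-Glo after 30 min.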
% is scaled to controls: 0 for no effect and ±100 for the full control effect.

Chain of Estrogen receptor (Homo sapiens) (P03372 whole entry, looked up): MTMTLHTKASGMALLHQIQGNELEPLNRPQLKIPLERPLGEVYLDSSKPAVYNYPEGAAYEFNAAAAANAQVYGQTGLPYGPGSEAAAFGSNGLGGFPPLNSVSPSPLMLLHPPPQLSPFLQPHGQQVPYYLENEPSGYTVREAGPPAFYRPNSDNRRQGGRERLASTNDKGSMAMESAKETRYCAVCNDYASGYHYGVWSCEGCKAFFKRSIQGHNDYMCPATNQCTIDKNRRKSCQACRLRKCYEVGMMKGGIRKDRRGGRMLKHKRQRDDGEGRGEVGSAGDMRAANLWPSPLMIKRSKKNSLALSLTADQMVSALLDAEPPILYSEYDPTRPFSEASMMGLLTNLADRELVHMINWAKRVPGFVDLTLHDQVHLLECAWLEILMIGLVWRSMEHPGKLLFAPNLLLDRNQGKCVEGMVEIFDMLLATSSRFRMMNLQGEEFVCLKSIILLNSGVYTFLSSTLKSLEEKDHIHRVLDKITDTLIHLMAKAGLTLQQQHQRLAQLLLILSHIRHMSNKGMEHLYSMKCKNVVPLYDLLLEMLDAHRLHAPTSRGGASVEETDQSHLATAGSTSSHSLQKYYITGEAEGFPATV

C[N+]1(CC2COC(c3ccccc3)(c3ccccc3)O2)CCCCC1 (configuration not stated)
inactive: cytotoxicity [1] -9.88% [at 15.8 µM] | cytotoxicity increase [2] -0.506% [at 15.8 µM] | cytotoxicity increase [3] -4.15% [at 15.8 µM] | activity change, negative = cytotoxic [4] -0.0866% [at 15.8 µM] | activity change, negative = cytotoxicity [5] -2.13% [at 15.8 µM] | activity change, negative = cytotoxicity [6] 0.757% [at 15.8 µM] | activity change [7] -8.9% [at 15.8 µM] | activity change, negative = cytotoxicity [8] -6.4% [at 15.8 µM] | cytotoxicity increase [9] 0.368% [at 15.8 µM] | activity change, negative = cytotoxicity [10] 0.56% [at 19 µM] | viability change, negative = cytotoxic [11] 1.83% [at 19 µM] | outcome [12] | activity change, negative = inhibition [13] 0.669% [at 19 µM] | activity change, negative = cytotoxicity [14] 0.214% [at 19 µM] | viability change, negative = cytotoxic [15] 9.08% [at 19 µM] | viability change, negative = cytotoxic [16] 14.2% [at 19 µM] | activity change [17] 0.753% [at 18.9 µM] | activity change, negative = inhibition [18] -10.9% [at 19 µM]

NCCCC(N)(C(=O)O)C(F)F (configuration not stated)
inactive: Potency [1] | Potency [2] | outcome [3] | outcome [4] | Potency [5] | Potency [6] | outcome [7] | Potency [8] | outcome [9] | outcome [10] | outcome [11] | outcome [12] | Potency [13] | outcome [14] | Potency [15] | outcome [17] | Potency [18]

CN(C)[C@@H]1C(=O)C(C(=O)NCN2CCCC2)=C(O)[C@@]2(O)C(=O)C3=C(O)c4c(O)cccc4[C@@](C)(O)C3C[C@@H]12 (some centres not stated)
inactive: Potency [1] | Potency [2] | outcome [3] | outcome [4] | Potency [5] | Potency [6] | outcome [7] | Potency [8] | outcome [9] | outcome [10] | outcome [11] | outcome [12] | Potency [13] | outcome [14] | Potency [15] | outcome [17] | Potency [18]

CCO[Si](OCC)(OCC)c1ccccc1
inactive: Potency [1] | Potency [2] | outcome [3] | outcome [4] | Potency [5] | Potency [6] | outcome [7] | Potency [8] | outcome [9] | outcome [10] | outcome [11] | Potency [13] | outcome [14] | Potency [15] | Potency [16] | outcome [17] | Potency [18]

CC(=O)NC(=O)c1ccccc1O
inactive: Potency [1] | Potency [2] | outcome [3] | outcome [4] | Potency [5] | Potency [6] | outcome [7] | Potency [8] | outcome [9] | outcome [10] | outcome [11] | outcome [12] | Potency [13] | outcome [14] | Potency [15] | Potency [16] | outcome [17] | Potency [18]

C[C@@H]1CCC[C@H](C)N1
inactive: Potency [1] | Potency [2] | outcome [3] | outcome [4] | Potency [5] | Potency [6] | outcome [7] | Potency [8] | outcome [9] | outcome [10] | outcome [11] | outcome [12] | Potency [13] | outcome [14] | Potency [15] | Potency [16] | outcome [17] | Potency [18]

Cc1ncc(COP(=O)(O)O)c(C=O)c1O
inactive: Potency [1] | Potency [2] | outcome [3] | outcome [4] | Potency [5] | Potency [6] | outcome [7] | Potency [8] | outcome [9] | outcome [10] | outcome [11] | outcome [12] | Potency [13] | outcome [14] | Potency [15] | Potency [16] | outcome [17] | Potency [18]

CC(C)=CCC/C(C)=C/C#N
inactive: Potency [1] | Potency [2] | outcome [3] | outcome [4] | Potency [5] | Potency [6] | outcome [7] | Potency [8] | outcome [9] | outcome [10] | outcome [11] | outcome [19] | Potency [13] | Potency [15] | Potency [16] | outcome [17]

COc1ccc2cc1Oc1cc3c(cc1OC)CC[N+](C)(C)[C@H]3Cc1ccc(cc1)Oc1c(OC)c(OC)cc3c1[C@@H](C2)[N+](C)(C)CC3
inactive: Potency [1] | Potency [2] | outcome [3] | outcome [4] | Potency [5] | Potency [6] | outcome [7] | Potency [8] | outcome [9] | outcome [10] | outcome [11] | outcome [12] | Potency [13] | outcome [14] | Potency [15] | Potency [16] | Potency [18]

CC12CCC(C(=O)C1=O)C2(C)C (configuration not stated)
inactive: Potency [1] | Potency [2] | outcome [3] | outcome [4] | Potency [5] | Potency [6] | outcome [7] | Potency [8] | outcome [9] | outcome [10] | outcome [11] | Potency [13] | outcome [14] | Potency [15] | Potency [16] | outcome [17] | Potency [18]

CC[N+](C)(CC)CCOC(=O)C1c2ccccc2Oc2ccccc21
inactive: Potency [1] | Potency [2] | outcome [3] | outcome [4] | Potency [5] | Potency [6] | outcome [7] | Potency [8] | outcome [9] | outcome [10] | outcome [11] | outcome [12] | Potency [13] | outcome [14] | Potency [15] | Potency [16] | outcome [17] | Potency [18]

CC(CO)(CO)[N+](=O)[O-]
inactive: Potency [1] | Potency [2] | outcome [3] | outcome [4] | Potency [5] | Potency [6] | outcome [7] | Potency [8] | outcome [9] | outcome [10] | outcome [11] | Potency [13] | outcome [14] | Potency [15] | outcome [17] | Potency [18]

NC(N)=NCCN1CCCCCCC1
inactive: cytotoxicity [1] -10% [at 0.29 µM] | cytotoxicity increase [2] -12.8% [at 0.29 µM] | cytotoxicity increase [3] 0.959% [at 0.29 µM] | activity change, negative = cytotoxic [4] 1.58% [at 0.29 µM] | activity change, negative = cytotoxicity [5] -3.39% [at 0.29 µM] | activity change, negative = cytotoxicity [6] -0.479% [at 0.29 µM] | activity change [7] 1.24% [at 0.29 µM] | activity change, negative = cytotoxicity [8] 0.442% [at 0.29 µM] | cytotoxicity increase [9] -11.3% [at 0.29 µM] | activity change, negative = cytotoxicity [10] -0.721% [at 0.349 µM] | viability change, negative = cytotoxic [11] 1.84% [at 0.349 µM] | outcome [12] | activity change, negative = inhibition [13] -1.37% [at 0.349 µM] | activity change, negative = cytotoxicity [14] -1.69% [at 0.349 µM] | viability change, negative = cytotoxic [15] -1.53% [at 0.349 µM] | viability change, negative = cytotoxic [16] 3.04% [at 0.349 µM] | activity change, negative = inhibition [18] 18.5% [at 0.349 µM]

CCCC[N+](C)(CCCC)CCCC
inactive: Potency [1] | Potency [2] | outcome [3] | outcome [4] | Potency [5] | Potency [6] | outcome [7] | Potency [8] | outcome [9] | outcome [10] | outcome [11] | outcome [19] | Potency [13] | Potency [15] | Potency [16] | Potency [18]

C=CN1CCCCCC1=O
inactive: Potency [1] | Potency [2] | outcome [3] | outcome [4] | Potency [5] | Potency [6] | outcome [7] | Potency [8] | outcome [9] | outcome [10] | outcome [11] | Potency [13] | outcome [14] | Potency [15] | Potency [16] | outcome [17] | Potency [18]
